Data on 40 molecules can be found in ChEMBL document CHEMBL3988442, “University of Dundee, Small-Polar-MMV Screening Library” (2021).

Structures are written as SMILES.

For this assay, the target named is Chromo domain-containing protein 1 (Saccharomyces cerevisiae (strain ATCC 204508 / S288c) (Baker's yeast)) (UniProt P32657). Description: ScCHD-1 Enzyme Inhibition Assay. Set-up: scale not given: in the data most compounds retested in dose-response had high values. To be noted: 30 µM. The format is functional.
Chain of Chromo domain-containing protein 1 (Saccharomyces cerevisiae (strain ATCC 204508 / S288c) (Baker's yeast)) (P32657 whole entry, the tested form may be a part): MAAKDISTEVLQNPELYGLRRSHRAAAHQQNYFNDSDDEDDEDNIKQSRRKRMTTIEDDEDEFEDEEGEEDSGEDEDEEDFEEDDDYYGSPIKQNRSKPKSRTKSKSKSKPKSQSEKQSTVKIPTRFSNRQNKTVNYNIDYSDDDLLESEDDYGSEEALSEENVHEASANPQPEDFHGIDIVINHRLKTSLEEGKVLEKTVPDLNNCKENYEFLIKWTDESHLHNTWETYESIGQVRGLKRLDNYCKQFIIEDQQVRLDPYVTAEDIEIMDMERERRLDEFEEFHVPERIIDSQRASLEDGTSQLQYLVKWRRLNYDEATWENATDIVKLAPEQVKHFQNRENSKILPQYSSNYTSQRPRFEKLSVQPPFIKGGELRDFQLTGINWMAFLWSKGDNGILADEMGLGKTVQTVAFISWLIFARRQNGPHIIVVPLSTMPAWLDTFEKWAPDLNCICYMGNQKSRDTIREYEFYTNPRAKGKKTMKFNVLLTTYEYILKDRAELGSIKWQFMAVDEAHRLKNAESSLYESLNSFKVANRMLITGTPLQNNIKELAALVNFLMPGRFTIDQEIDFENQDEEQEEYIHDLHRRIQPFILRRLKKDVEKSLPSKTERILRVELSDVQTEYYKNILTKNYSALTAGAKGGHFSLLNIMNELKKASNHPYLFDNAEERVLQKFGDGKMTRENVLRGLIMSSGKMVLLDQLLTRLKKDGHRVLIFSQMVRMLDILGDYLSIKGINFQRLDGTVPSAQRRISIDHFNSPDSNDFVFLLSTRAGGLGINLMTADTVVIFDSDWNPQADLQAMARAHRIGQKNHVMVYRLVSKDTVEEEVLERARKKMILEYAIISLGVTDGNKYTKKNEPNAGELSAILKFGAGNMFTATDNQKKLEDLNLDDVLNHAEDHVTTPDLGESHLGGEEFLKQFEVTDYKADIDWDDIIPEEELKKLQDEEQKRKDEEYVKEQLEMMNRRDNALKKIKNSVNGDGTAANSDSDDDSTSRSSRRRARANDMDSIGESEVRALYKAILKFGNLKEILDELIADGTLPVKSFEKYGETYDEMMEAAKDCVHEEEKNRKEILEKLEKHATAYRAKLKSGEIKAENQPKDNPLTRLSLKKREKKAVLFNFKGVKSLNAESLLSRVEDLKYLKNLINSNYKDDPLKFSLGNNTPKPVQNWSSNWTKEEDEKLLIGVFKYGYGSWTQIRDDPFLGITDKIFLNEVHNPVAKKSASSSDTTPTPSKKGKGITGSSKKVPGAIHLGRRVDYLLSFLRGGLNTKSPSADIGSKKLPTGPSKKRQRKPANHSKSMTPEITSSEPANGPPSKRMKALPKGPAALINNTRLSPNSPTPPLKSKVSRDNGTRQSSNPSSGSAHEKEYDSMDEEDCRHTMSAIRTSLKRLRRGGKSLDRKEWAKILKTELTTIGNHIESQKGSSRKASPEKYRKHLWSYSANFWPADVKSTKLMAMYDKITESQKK
As for `Cc1ccc2c(c1)CN(C(=O)C1CCCCC1)C(CN(C)C)CO2` (stereo not given), the Percent Effect was -13.3%.

Take `O=C(O)c1cc2c(nc1O)CC(c1cccs1)CC2=O` (stereo not given): the Percent Effect is -9.66%.

In the case of `Cc1nc(N2CCCC2)nc2c1CCN(C(=O)C1CCCC1)CC2`, the Percent Effect was -6.44%.

`Cc1ccc(CC(=O)NCCCNS(C)(=O)=O)cc1`: the Percent Effect was -16.2%.

`CSCC(CCO)NC(=O)Nc1cc(C)ccc1C` (stereo not given): the Percent Effect was -3.27%.

As to `COC(=O)c1sccc1S(=O)(=O)N1CCC(Oc2ncccc2Cl)CC1`, the Percent Effect was -1.89%.

On to `Cc1cc(-c2cnn(CCNC(=O)C3CCCO3)c2C2CC2)on1` (stereo not given), for which the Percent Effect is 0.889%.

Regarding `Cc1ccc(NS(=O)(=O)CC2=NC(=O)n3cccc3C2=O)cc1`, the Percent Effect is -2.6%.

As to `CCS(=O)(=O)N1CCc2ccc(NC(=O)Nc3ccc(F)cc3F)cc21`, the Percent Effect was -9.26%.

Turning to `Cc1csc(C2CCCN(C(=O)c3cnc[nH]3)C2)n1` (stereo not given), the Percent Effect was -10.5%.

In the case of `O=C(c1ccc[nH]1)N1CCc2c(COCC3CC3)cncc2C1`, the Percent Effect was 0.2%.

As to `CC(C)c1nn(C)c(N(C)C)c1CNCc1ccccc1CN(C)C`, the Percent Effect was -12.6%.

`c1ccc(-c2noc(CN3CCC(c4ccn[nH]4)CC3)n2)cc1`: the Percent Effect is -1.3%.

Consider `Cc1ccc(C)c(NC(=O)N(C)Cc2cnn(C)c2)c1`, for which the Percent Effect was -4.13%.

For the molecule `COc1ccc(CN(Cc2cncn2C)CC2CCCO2)cc1OC` (stereo not given), the Percent Effect is -15%.

With `CN(C)C(=O)CC1CC2(CCN(C(=O)N(C)C)CC2)Oc2ccccc21` (stereo not given), the Percent Effect is -4.24%.

As for `Cc1noc(C)c1C(=O)NCC(C)N(C)C` (stereo not given), the Percent Effect was -3.89%.

For the molecule `COc1ccc2c(c1)CC(NC(=O)NCc1cccs1)CO2` (stereo not given), the Percent Effect is -2.81%.

With `Cc1cc(C)n(CC2CCCN2C(=O)c2ccc3c(c2)nnn3C)n1` (stereo not given), the Percent Effect was -4.89%.

Consider `O=C1[C@@H]2CCN(Cc3ccoc3)C[C@@H]2OCCN1Cc1cccnc1`, for which the Percent Effect came out at 1.76%.

For `CCc1nnc(CN(C)c2nc(C(C)C)nc3c2cnn3C)o1`, the Percent Effect was found to be 1.23%.

In the case of `CCOC(=O)NC(CNC(=O)CCc1ccccn1)CC(C)C` (stereo not given), the Percent Effect was -0.238%.

Turning to `CC(C)c1nn(C)c(N(C)C)c1CNCCC(=O)NC1CCCC1`, the Percent Effect is -6.05%.

As for `Cc1cnn(CC2CCCN2C(=O)c2cnc3n[nH]c(C)c3c2)c1` (stereo not given), the Percent Effect was -32.5%.

Regarding `O=C(c1ccnnc1)N1C[C@H]2CCC[C@@]2(COCC2CCOCC2)C1`, the Percent Effect came to 0.739%.

Take `Cc1nccn1CC1CCCN1S(=O)(=O)Cc1ccccc1` (stereo not given): the Percent Effect is -0.456%.

`CC(C)c1n[nH]c(C2CN(C(=O)CCn3ccccc3=O)CCO2)n1` (stereo not given): the Percent Effect was -5.25%.

Regarding `Cc1ccc(C(NC(=O)CC2CCN(C(C)C)CC2)C(=O)O)cc1` (stereo not given), the Percent Effect worked out at 0.336%.

Turning to `c1ccc(-c2nnn3c2COC(CNCC2CCOCC2)C3)cc1` (stereo not given), the Percent Effect was -2.25%.

`O=C(c1cncc(N2CCC3(CCNCC3)CC2)n1)N1CCCC1`: the Percent Effect is -13.4%.

For `Cc1cc(NC(=O)NCCc2cccs2)n(C)n1`, the Percent Effect was -0.833%.

Regarding `Cc1nc(-c2ccco2)ccc1C(=O)N1CCCC1Cn1cccn1` (stereo not given), the Percent Effect was -8.65%.

`CCOCC1CN(C(=O)CS(C)(=O)=O)Cc2cnn(C)c21` (stereo not given): the Percent Effect was -6.62%.

Turning to `O=C1CC(c2ccccc2F)c2c(n3ccsc3nc2=O)N1` (stereo not given), the Percent Effect was -9.93%.

In the case of `O=C(c1cccnc1-n1cccn1)N1CCN(CC2CC2)CC1`, the Percent Effect is -1.18%.

Consider `COc1cc(C(=O)N(Cc2cnn(C)c2)C(C)C)ccc1OCC(N)=O`, for which the Percent Effect is -2.3%.

For the molecule `Cc1nn(C)c(C)c1C1CCCN1CC(=O)NC(C1CC1)C1CC1` (stereo not given), the Percent Effect is -9.75%.

Take `Cc1nc(C2CCCN(C(=O)c3cccc4c3OCO4)C2)no1` (stereo not given): the Percent Effect was -23.7%.

With `COCCNC(=O)C(C)n1cc(Br)cn1` (stereo not given), the Percent Effect is 135%.

With `Cc1nc(CN2CCOC(c3nc(C(C)C)n[nH]3)C2)oc1C` (stereo not given), the Percent Effect is -3.77%.
